Source: PubChem BioAssay (Tox21)
“And” between values parts separate entries of the source, which are not always exact repeats. Equal values may be shown once. Inconclusive results are not listed. A call without a number means that no potency is given here. Where a structure was tested more than once in an assay, its records may differ in their call. The source made the active and inactive calls. Unless noted, the call rests on the fitted dose curve; in most records, active means well fitted cell-killing curve with a large enough effect in the repeat runs; inconclusive means weak or mixed curves, or effect the other way; inactive means no such curve, though single readings can be large or run the other way.

Assay: qHTS assay to identify small molecule agonists of the vitamin D receptor (VDR) signaling pathway - cell viability counter screen (AID 743224); further: nearly all actives have a fitted effect of over 50% in size; further: potency means the concentration at half of the fitted maximal effect
Settings: VDR-bla HEK293T viability, CellTiter-Glo luminescence, 16 h; series mostly up to 62.6 µM
Procedure, shortened: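 Viability is measured in the same wells as the VDR-bla reporter assay: after 16 h compound treatment and 2 h substrate loading, CellTiter-Glo is added and luminescence read 30 min later.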
For O=C(O)c1cn(-c2ccc(F)cc2)c2cc(N3CCNCC3)c(F)cc2c1=O, the Potency was “inactive”. With CC(=O)CC(=O)Nc1ccc2[nH]c(=O)[nH]c2c1 the Potency was “inactive”. For OCC(CO)N[C@H]1C[C@](O)(CO)[C@@H](O)[C@H](O)[C@H]1O, the Potency was “inactive”. In the case of C#CC(C)(CC)OC(=O)c1ccccc1C(=O)O (stereo not given), the Potency was “inactive”. With c1cnc2cc3c(cc2n1)C1CNCC3C1 the Potency was “inactive”. In the case of NCCO, the Potency was “inactive”. With CC(=O)Nc1ccc(C(=O)CCl)cc1 the Potency was “inactive and 54.9 µM (active)”. In the case of c1ccc2c(c1)CCCC2C1=NCCN1 (stereo not given), the Potency was “inactive”. With CC(C)CCOC(=O)c1ccc(N(C)C)cc1 the Potency was “inactive”.

Assay: qHTS assay to identify small molecule antagonists of the vitamin D receptor (VDR) signaling pathway - cell viability counter screen (AID 743225); further: nearly all actives have a fitted effect of over 50% in size
Settings: VDR-bla HEK293T viability, CellTiter-Glo luminescence, 16 h; series mostly up to 61 µM
Procedure, shortened: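 Luminescent cell viability (CellTiter-Glo) in VDR-bla HEK 293T cells after 16 h compound exposure at 37C in the presence of 3 nM final 1-alpha,25-dihydroxy vitamin D3.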
In the case of Cc1ccnc2c1NC(=O)c1cccnc1N2C1CC1, the Potency was “inactive”. In the case of CC(C(O)c1ccc(O)cc1)N1CCC(Cc2ccccc2)CC1 (stereo not given), the Potency was “inactive”. In the case of NCCCCCC(=O)O, the Potency was “inactive”. For NC12CC3CC(CC(C3)C1)C2, the Potency was “inactive”. In the case of CC(=O)OCCOCCOCCOC(C)=O, the Potency was “inactive”. With CCC(CO)(CO)COCC(CC)(CO)CO the Potency was “inactive”. With COc1ccc(Cc2cnc(N)nc2N)cc1OC the Potency was “inactive”. With O=C(OCc1ccccc1)c1ccc(O)cc1 the Potency was “inactive”. For CCCC(=O)c1ccccc1, the Potency was “inactive”. In the case of COc1nc(C)nc(Cl)c1NC1=NCCN1, the Potency was “inactive”. With CCCCN(CCO)CCCC the Potency was “inactive”. With COc1ccc(COC(C)=O)cc1 the Potency was “inactive”. With CCN1CCCC1CNC(=O)c1cc(S(=O)(=O)CC)c(N)cc1OC (stereo not given) the Potency was “inactive”. For C1COC(NC(C2CC2)C2CC2)=N1, the Potency was “inactive”. In the case of CCC(=O)/C=C/C1C(C)=CCCC1(C)C (stereo not given), the Potency was “inactive”. For C=C(C)C(=O)O, the Potency was “inactive”. With CC(C)(C)c1ccccc1 the Potency was “inactive”. In the case of [Cl][In]([Cl])[Cl], the Potency was “inactive”. With Cc1occc(=O)c1OC(=O)C(C)C the Potency was “inactive”. For NC(N)=Nc1nc(CSCC/C(N)=N/S(N)(=O)=O)cs1, the Potency was “inactive”. With CCCCCCCCCCCCCCCCCl the Potency was “inactive”. For COC(c1ccccc1)(c1ccccc1)[C@H](Oc1nc(C)cc(C)n1)C(=O)O, the Potency was “inactive”. For CCCCC/C=C/CC1CC(=O)OC1=O (stereo not given), the Potency was “inactive”. In the case of O=C(O)c1cc(Cl)cc(Cl)c1, the Potency was “inactive”. In the case of CCn1cc(C(=O)O)c(=O)c2cc(F)c(N3CCNC(C)C3)c(F)c21 (stereo not given), the Potency was “inactive”. With O=C(O)c1cn(-c2ccc(F)cc2)c2cc(N3CCNCC3)c(F)cc2c1=O the Potency was “inactive”. With CC(=O)CC(=O)Nc1ccc2[nH]c(=O)[nH]c2c1 the Potency was “inactive”. In the case of OCC(CO)N[C@H]1C[C@](O)(CO)[C@@H](O)[C@H](O)[C@H]1O, the Potency was “inactive”. In the case of C#CC(C)(CC)OC(=O)c1ccccc1C(=O)O (stereo not given), the Potency was “inactive”. For c1cnc2cc3c(cc2n1)C1CNCC3C1, the Potency was “inactive”. In the case of NCCO, the Potency was “inactive”. For CC(=O)Nc1ccc(C(=O)CCl)cc1, the Potency was “inactive”. In the case of c1ccc2c(c1)CCCC2C1=NCCN1 (stereo not given), the Potency was “inactive”. With CC(C)CCOC(=O)c1ccc(N(C)C)cc1 the Potency was “inactive”.

Assay: qHTS assay to identify small molecule agonists of the NFkB signaling pathway - cell viability counter screen (AID 1159515; calls by dose curve; further: nearly all actives have a fitted effect of over 55% in size)
Settings: NFkB-bla ME-180 viability, CellTiter-Glo luminescence, 5 h; series mostly up to 61 µM
Procedure, shortened: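 Multiplexed viability readout: after the 5 hr compound exposure and 1.5 hr FRET substrate step, CellTiter-Glo reagent went into the same NFkB-bla ME-180 wells; ATP luminescence was measured after 30 min at room temperature.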
In the case of Cc1ccnc2c1NC(=O)c1cccnc1N2C1CC1, the Potency was “inactive”. With CC(C(O)c1ccc(O)cc1)N1CCC(Cc2ccccc2)CC1 (stereo not given) the Potency was “inactive”. For NCCCCCC(=O)O, the Potency was “inactive”. In the case of NC12CC3CC(CC(C3)C1)C2, the Potency was “inactive”. With CC(=O)OCCOCCOCCOC(C)=O the Potency was “inactive”. With CC[C@@H](N)CO the Potency was “inactive”. For CCC(CO)(CO)COCC(CC)(CO)CO, the Potency was “inactive”. With COc1ccc(Cc2cnc(N)nc2N)cc1OC the Potency was “inactive”. For O=C(OCc1ccccc1)c1ccc(O)cc1, the Potency was “inactive”. With CCCC(=O)c1ccccc1 the Potency was “inactive”. With COc1nc(C)nc(Cl)c1NC1=NCCN1 the Potency was “inactive”. With CCCCN(CCO)CCCC the Potency was “inactive”. With COc1ccc(COC(C)=O)cc1 the Potency was “inactive”. For CC(=O)CC(C)=O, the Potency was “inactive”. For CCN1CCCC1CNC(=O)c1cc(S(=O)(=O)CC)c(N)cc1OC (stereo not given), the Potency was “inactive”. For C1COC(NC(C2CC2)C2CC2)=N1, the Potency was “inactive”. With NC(N)=NC(=O)Cc1c(Cl)cccc1Cl the Potency was “inactive”. In the case of CCC(=O)/C=C/C1C(C)=CCCC1(C)C (stereo not given), the Potency was “inactive”. For C=C(C)C(=O)O, the Potency was “inactive”. In the case of CC(C)(C)c1ccccc1, the Potency was “inactive”. With [Cl][In]([Cl])[Cl] the Potency was “inactive”. With Cc1occc(=O)c1OC(=O)C(C)C the Potency was “inactive”. For NC(N)=Nc1nc(CSCC/C(N)=N/S(N)(=O)=O)cs1, the Potency was “inactive”. With CCCCCCCCCCCCCCCCCl the Potency was “inactive”. In the case of COC(c1ccccc1)(c1ccccc1)[C@H](Oc1nc(C)cc(C)n1)C(=O)O, the Potency was “inactive”. For CCCCC/C=C/CC1CC(=O)OC1=O (stereo not given), the Potency was “inactive”. For O=C(O)c1cc(Cl)cc(Cl)c1, the Potency was “inactive”. With CCn1cc(C(=O)O)c(=O)c2cc(F)c(N3CCNC(C)C3)c(F)c21 (stereo not given) the Potency was “inactive”. In the case of O=C(O)c1cn(-c2ccc(F)cc2)c2cc(N3CCNCC3)c(F)cc2c1=O, the Potency was “inactive”. For CC(=O)CC(=O)Nc1ccc2[nH]c(=O)[nH]c2c1, the Potency was “inactive”. With OCC(CO)N[C@H]1C[C@](O)(CO)[C@@H](O)[C@H](O)[C@H]1O the Potency was “inactive”. For C#CC(C)(CC)OC(=O)c1ccccc1C(=O)O (stereo not given), the Potency was “inactive”. In the case of c1cnc2cc3c(cc2n1)C1CNCC3C1, the Potency was “inactive”. In the case of NCCO, the Potency was “inactive”. In the case of CC(=O)Nc1ccc(C(=O)CCl)cc1, the Potency was “inactive”. In the case of c1ccc2c(c1)CCCC2C1=NCCN1 (stereo not given), the Potency was “inactive”. In the case of CC(C)CCOC(=O)c1ccc(N(C)C)cc1, the Potency was “inactive”.
